Structures can show the parent of a compound that is named as a salt.
These compounds were tested on Drosophila S2 cl14 SmoIP sensor cells (assay: normalized SmoIP GFP fluorescence (untreated unstimulated = 0%, untreated Hh-stimulated = 100%); higher = more Smo activation sensor fluorescence). Settings: stimulation: Hh conditioned medium (+Hh); compound concentration: 2 uM; 24 h.
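Note: flow cytometry read-out as median GFP intensity of gated cells, compounds added 30 min before Hh-conditioned or mock medium, mock-treated cells serving as unstimulated baseline.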

Row | SMILES | normalized SmoIP GFP fluorescence [%]
1 | Cc1cnc(NC(=O)Nc2cc(Br)c(C)cc2OC[C@@H]2CNCCO2)cn1 | 112
2 | Cc1cc(O)c2c(c1)C(=O)c1cccc(O)c1C2=O [Chrysophanic-acid-Chrysophanol] | 133
3 | O=C(O)C1(Cc2cccc(Nc3nccs3)n2)CCC(Oc2cccc(Cl)c2F)CC1 (stereo unspecified) | 179
4 | O=C(CCCCCCNC(=O)c1cnc(N(c2ccccc2)c2ccccc2)nc1)NO [rocilinostat-acy-1215] | 114
5 | COc1ccccc1Oc1c(NS(=O)(=O)c2ccc(C(C)(C)C)cc2)nc(-c2ncccn2)nc1OCCO [bosentan-hydrate] | 109
6 | Cc1ccc(C(=O)Cn2c3c(sc2=N)CCCC3)cc1 [pifithrin-alpha] | 98.6
7 | COc1cc2c(cc1OC)CC(=O)N(CCCN(C)C[C@@H]1Cc3cc(OC)c(OC)cc31)CC2 [ivabradine-hcl-procoralan] | 111
8 | Cc1cccc(C)c1OCC(=O)N[C@@H](Cc1ccccc1)[C@@H](O)C[C@H](Cc1ccccc1)NC(=O)[C@H](C(C)C)N1CCCNC1=O [Lopinavir] | 117
9 | Cc1ncc(-c2ccnc(Nc3ccc(S(C)(=O)=O)cc3)n2)n1C(C)C | 156
10 | CN1CCc2nc(C(=O)N[C@@H]3C[C@@H](C(=O)N(C)C)CC[C@@H]3NC(=O)C(=O)Nc3ccc(Cl)cn3)sc2C1 [edoxaban] | 106
11 | CCCc1nn(C)c2c(=O)[nH]c(-c3cc(S(=O)(=O)N4CCN(C)CC4)ccc3OCC)nc12 [Sildenafil-citrate] | 76.3
12 | COc1ccc(CC(C)NCC(O)c2ccc(O)c(NC=O)c2)cc1 (stereo unspecified) [formoterol-hemifumarate] | 129
13 | Nc1ncnc2c1c(-c1cccc(OCc3ccccc3)c1)cn2C1CC(CN2CCCC2)C1 (stereo unspecified) | 117
14 | CC(=O)Nc1nc(C)c(-c2ccc(Cl)c(S(=O)(=O)NCCO)c2)s1 | 130
15 | CN(C)C(=O)Nc1cccc(-c2ccc(N(C)C)cc2)c1 [atglistatin] | 130
16 | Nc1cc(F)ccc1NC(=O)/C=C/c1cnn(C/C=C/c2ccccc2)c1 [rgfp966] | 112
17 | CC(C)(C#N)c1cc(Cn2cncn2)cc(C(C)(C)C#N)c1 [Anastrozole] | 109
18 | COc1ccc(-c2ccc3c(N4CCOCC4)nc(N4C[C@@H](C)O[C@@H](C)C4)nc3n2)cc1CO | 62.1
19 | CC(C)[C@H](C(=O)Nc1ccc(C(=O)NO)cc1)c1ccccc1 | 299

Row | SMILES | normalized SmoIP GFP fluorescence [%]
20 | Oc1ccc(Nc2nc(-c3ccc(Cl)cc3)cs2)cc1 | 113
21 | CCCCc1nc2cc(/C=C/C(=O)NO)ccc2n1CCN(CC)CC | 208
22 | CCN(CC)CCOC(=O)c1ccc(N)cc1 [procaine-novocaine-hcl] | 107
23 | COc1ccc(-n2nc(C(N)=O)c3c2C(=O)N(c2ccc(N4CCCCC4=O)cc2)CC3)cc1 | 102
24 | Cc1c(Nc2ncccc2C(=O)O)cccc1C(F)(F)F [flunixin-meglumin] | 123
25 | CC(C)c1cnn2c(NCc3ccccc3)cc(NCCCCCCN)nc12 | 105
26 | CC(C)C[C@@H](C=O)NC(=O)[C@H](CC(C)C)NC(=O)[C@H](CC(C)C)NC(=O)OCc1ccccc1 | 112
27 | CC(=O)OCC(=O)NCCCOc1cccc(CN2CCCCC2)c1 [roxatidine-acetate-hcl] | 142
28 | CC(=O)Nc1cccc(N2C(=O)N(C3CC3)C(=O)C3C(Nc4ccc(I)cc4F)N(C)C(=O)C(C)C32)c1 (stereo unspecified) | 140
29 | CC[C@@]1(O)C(=O)OCc2c1cc1n(c2=O)Cc2cc3c(CN(C)C)c(O)ccc3nc2-1 [Topotecan-Hydrochloride] | 110
30 | Fc1ccc([C@@H]2CCNC[C@H]2COc2ccc3c(c2)OCO3)cc1 [paroxetine-hcl] | 103
31 | CC(=O)Oc1cc2c(s1)CCN(C(C(=O)C1CC1)c1ccccc1F)C2 (stereo unspecified) [Prasugrel] | 107
32 | NC(=O)N1c2ccccc2CC(=O)c2ccccc21 [Oxcarbazepine] | 103
33 | Nc1nc(Nc2ccc(S(N)(=O)=O)cc2)nn1C(=O)c1c(F)cccc1F | 205
34 | COc1ccc(Cn2ccc3ccc(C(=O)NO)cc32)cc1 | 111
35 | Nc1ccccc1NC(=O)c1ccc(CNc2nccc(-c3cccnc3)n2)cc1 [MGCD0103(Mocetinostat)] | 214
36 | COC(=O)C1=C(C)NC(C)=C(C(=O)OCCN2CCN(C(c3ccccc3)c3ccccc3)CC2)C1c1cccc([N+](=O)[O-])c1 (stereo unspecified) [Manidipine(Manyper)] | 118
37 | N#Cc1c(O)c2c(-c3ccc(-c4ccccc4O)cc3)csc2[nH]c1=O | 139
38 | O=C1CCC(N2C(=O)c3ccccc3C2=O)C(=O)N1 (stereo unspecified) [Thalidomide] | 101

Same assay, conditions: stimulation: mock conditioned medium (-Hh); compound concentration: 2 uM; 24 h

Row | SMILES | normalized SmoIP GFP fluorescence [%]
39 | Cc1cnc(NC(=O)Nc2cc(Br)c(C)cc2OC[C@@H]2CNCCO2)cn1 | -14.5
40 | Cc1cc(O)c2c(c1)C(=O)c1cccc(O)c1C2=O [Chrysophanic-acid-Chrysophanol] | -7.42
41 | O=C(O)C1(Cc2cccc(Nc3nccs3)n2)CCC(Oc2cccc(Cl)c2F)CC1 (stereo unspecified) | 24.4
42 | O=C(CCCCCCNC(=O)c1cnc(N(c2ccccc2)c2ccccc2)nc1)NO [rocilinostat-acy-1215] | 6.2
43 | COc1ccccc1Oc1c(NS(=O)(=O)c2ccc(C(C)(C)C)cc2)nc(-c2ncccn2)nc1OCCO [bosentan-hydrate] | -1.63
44 | Cc1ccc(C(=O)Cn2c3c(sc2=N)CCCC3)cc1 [pifithrin-alpha] | -1
45 | COc1cc2c(cc1OC)CC(=O)N(CCCN(C)C[C@@H]1Cc3cc(OC)c(OC)cc31)CC2 [ivabradine-hcl-procoralan] | -11.2
46 | Cc1cccc(C)c1OCC(=O)N[C@@H](Cc1ccccc1)[C@@H](O)C[C@H](Cc1ccccc1)NC(=O)[C@H](C(C)C)N1CCCNC1=O [Lopinavir] | 6.52
47 | Cc1ncc(-c2ccnc(Nc3ccc(S(C)(=O)=O)cc3)n2)n1C(C)C | 11.2
48 | CN1CCc2nc(C(=O)N[C@@H]3C[C@@H](C(=O)N(C)C)CC[C@@H]3NC(=O)C(=O)Nc3ccc(Cl)cn3)sc2C1 [edoxaban] | -1.34
49 | CCCc1nn(C)c2c(=O)[nH]c(-c3cc(S(=O)(=O)N4CCN(C)CC4)ccc3OCC)nc12 [Sildenafil-citrate] | -1.88
50 | COc1ccc(CC(C)NCC(O)c2ccc(O)c(NC=O)c2)cc1 (stereo unspecified) [formoterol-hemifumarate] | -8.77
51 | Nc1ncnc2c1c(-c1cccc(OCc3ccccc3)c1)cn2C1CC(CN2CCCC2)C1 (stereo unspecified) | 5.45
52 | CC(=O)Nc1nc(C)c(-c2ccc(Cl)c(S(=O)(=O)NCCO)c2)s1 | -1.13
53 | CN(C)C(=O)Nc1cccc(-c2ccc(N(C)C)cc2)c1 [atglistatin] | 18.1
54 | Nc1cc(F)ccc1NC(=O)/C=C/c1cnn(C/C=C/c2ccccc2)c1 [rgfp966] | -0.775
55 | CC(C)(C#N)c1cc(Cn2cncn2)cc(C(C)(C)C#N)c1 [Anastrozole] | -2.96
56 | COc1ccc(-c2ccc3c(N4CCOCC4)nc(N4C[C@@H](C)O[C@@H](C)C4)nc3n2)cc1CO | -12.5
57 | CC(C)[C@H](C(=O)Nc1ccc(C(=O)NO)cc1)c1ccccc1 | 60.6

Row | SMILES | normalized SmoIP GFP fluorescence [%]
58 | Oc1ccc(Nc2nc(-c3ccc(Cl)cc3)cs2)cc1 | -0.151
59 | CCCCc1nc2cc(/C=C/C(=O)NO)ccc2n1CCN(CC)CC | 34.2
60 | CCN(CC)CCOC(=O)c1ccc(N)cc1 [procaine-novocaine-hcl] | -3.5
61 | COc1ccc(-n2nc(C(N)=O)c3c2C(=O)N(c2ccc(N4CCCCC4=O)cc2)CC3)cc1 | -1.56
62 | Cc1c(Nc2ncccc2C(=O)O)cccc1C(F)(F)F [flunixin-meglumin] | -12.6
63 | CC(C)c1cnn2c(NCc3ccccc3)cc(NCCCCCCN)nc12 | 10.7
64 | CC(C)C[C@@H](C=O)NC(=O)[C@H](CC(C)C)NC(=O)[C@H](CC(C)C)NC(=O)OCc1ccccc1 | 11.3
65 | CC(=O)OCC(=O)NCCCOc1cccc(CN2CCCCC2)c1 [roxatidine-acetate-hcl] | -6.97
66 | CC(=O)Nc1cccc(N2C(=O)N(C3CC3)C(=O)C3C(Nc4ccc(I)cc4F)N(C)C(=O)C(C)C32)c1 (stereo unspecified) | -4.08
67 | CC[C@@]1(O)C(=O)OCc2c1cc1n(c2=O)Cc2cc3c(CN(C)C)c(O)ccc3nc2-1 [Topotecan-Hydrochloride] | 15.7
68 | Fc1ccc([C@@H]2CCNC[C@H]2COc2ccc3c(c2)OCO3)cc1 [paroxetine-hcl] | 0.588
69 | CC(=O)Oc1cc2c(s1)CCN(C(C(=O)C1CC1)c1ccccc1F)C2 (stereo unspecified) [Prasugrel] | -2.42
70 | NC(=O)N1c2ccccc2CC(=O)c2ccccc21 [Oxcarbazepine] | 2.97
71 | Nc1nc(Nc2ccc(S(N)(=O)=O)cc2)nn1C(=O)c1c(F)cccc1F | 67.9
72 | COc1ccc(Cn2ccc3ccc(C(=O)NO)cc32)cc1 | -8.59
73 | Nc1ccccc1NC(=O)c1ccc(CNc2nccc(-c3cccnc3)n2)cc1 [MGCD0103(Mocetinostat)] | 9
74 | COC(=O)C1=C(C)NC(C)=C(C(=O)OCCN2CCN(C(c3ccccc3)c3ccccc3)CC2)C1c1cccc([N+](=O)[O-])c1 (stereo unspecified) [Manidipine(Manyper)] | 3.85
75 | N#Cc1c(O)c2c(-c3ccc(-c4ccccc4O)cc3)csc2[nH]c1=O | 6.28
76 | O=C1CCC(N2C(=O)c3ccccc3C2=O)C(=O)N1 (stereo unspecified) [Thalidomide] | 4.26

Reference: the supplement of paper PMC5662767
